Results on 40 molecules are retold here after PubChem BioAssay (EPA / NIEHS).

The structures appear in SMILES notation. Records with an inconclusive call do not appear. Calls of active or inactive are those of the source. How the source made its calls, unless noted: active means hit-call score of the fitted dose curve at least 0.9, where 1 is the maximum; inactive means score below 0.9.

Test [1] can be described thus: CCTE_Harrill_HTTr_Viability_MCF7: CCTE's 6-hour Cell Viability Assessment for the High-Throughput Transcriptomics (HTTr) Platform, in MCF-7 cells cultured in DMEM + 10% fetal bovine serum, Harrill Lab (AID 2284010). The method, boiled down:
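Propidium iodide exclusion, imaged by high-content analysis, gauged viability after a six-hour exposure across eight concentrations. Cells were MCF-7 grown in DMEM with 10% fetal bovine serum; fits run in both directions against DMSO.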

A short description of test [2]: CCTE_Harrill_HTTr_Apoptosis_MCF7: CCTE's 6-hour Apoptosis Assessment for the High-Throughput Transcriptomics (HTTr) Platform, in MCF-7 cells cultured in DMEM + 10% fetal bovine serum, Harrill Lab (AID 2284011). An outline of the steps: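 MCF-7 (DMEM + 10% FBS), 384-well; 8-pt dilution series, 6 h chemical exposure; caspase-3/7 activation via CellEvent Caspase 3/7 Green, HCI; bidirectional fit vs DMSO.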

Test [3] can be described thus: CCTE_Shafer_MEA_acute_spike_number: CCTE's Neural Acute Assay for Total Number of Spikes, Shafer Lab (AID 2284008).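 On AC50: curve fitted for decrease in spike count so AC50 reflects inhibitors.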 An outline of the steps: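 Read-out is the total spike count over 40 min, expressed as percent change from each well's own pre-treatment baseline and fitted in the loss direction against DMSO. Rat cortical neurons were exposed at 0.03-40 uM on DIV 13 or 15.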

The nature of test [4]: CCTE_Shafer_MEA_acute_firing_rate_mean: CCTE's Neural Acute Assay for Mean Firing Rate, Shafer Lab (AID 2284009). An outline of the steps: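 Rat cortical neuron cultures matured to DIV 13 or 15, equilibrated 20 min at 37 C, then recorded 40 min for baseline. Compound (0.03-40 uM) added and a further 40 min recorded; percent change in mean firing rate calculated per well.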

Test [5] is described as follows: CCTE_Harrill_HTTr_CellCount_MCF7: CCTE's Cell Proliferation Assessment for the High-Throughput Transcriptomics (HTTr) Platform, Harrill Lab (AID 2284012; active means hit-call score of the fitted dose curve at least 0.9, where 1 is the maximum;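 further: cells exposed to compound for six hours; intended direction is loss of nuclei count meaning fewer cells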). The method, boiled down:
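Cell count from high-content imaging of Hoechst-labeled nuclei serves as viability/growth readout. Chemicals were applied to MCF-7 cells in eight concentrations for six hours, with fitting in both directions relative to DMSO.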

The nature of test [6]: CCTE_Shafer_MEA_acute_burst_number: CCTE's Neural Acute Assay for Single-Electrode Bursts, Shafer Lab (AID 2284013). An outline of the steps: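 Percent change in single-electrode burst number per well, from 40-min recordings taken before and after adding compound (0.03-40 uM) to primary rat cortical neurons on MEA plates at DIV 13 or 15, 37 C.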
Test [7] is described as follows: CCTE_Shafer_MEA_acute_burst_duration_mean: CCTE's Neural Acute Assay for Mean Burst Duration, Shafer Lab (AID 2284014).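 Further: hits are decreases in mean burst duration relative to DMSO controls.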 An outline of the steps: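 Rat cortical cultures, DIV 13/15; 40 min baseline, then 40 min with compound (0.03-40 uM), 37 C. Spikes: 300-5000 Hz band-pass, 8x rms threshold. Read-out: % change in mean single-electrode burst duration, DMSO-referenced, loss direction.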

Test [8] in a line: CCTE_Simmons_MITO_max_resp_rate: CCTE's HepG2 Seahorse XF Respirometric Screening Assay at Maximal Respiratory State [uncoupled], Simmons Lab (AID 2284002). The following applies: actives raise or lower the signal. As for the experimental part: CCTE_Simmons_MITO is cell-based, respirometric assay using HepG2 cells and a Seahorse XF Analyzer to measure oxygen consumption rates over four temporal phases spanning a total of 72 minutes: pre-injection (pre-treatment), basal (following test compound injection), maximal (following FCCP uncoupler injection), and inhibited (following rotenone/antimycin A injection)CCTE_Simmons_MITO_max_resp_rate is one of 4 assay components calculated from the CCTE_Simmons_MITO assay. It is designed to make measurements of maximal respiration using a form of respirometric reporter, as detected with […] signals by Seahorse XF96 technology. Data from the assay component CCTE_Simmons_MITO_max_resp_rate was analyzed at the endpoint, CCTE_Simmons_MITO_max_resp_rate_OCR, with bidirectional fitting relative to DMSO as the negative control and baseline of activity. Using a type of respirometric reporter, measures of maximal respiration for gain or loss-of-signal activity can be used to understand cellular oxygen consumption as it relates to cellular respiration. To generalize the intended target to other relatable targets, this assay endpoint is annotated to the mitochondria intended target family, where the subfamily is respiration.
Test chemicals were administered as a titrated series of 7 concentrations from 125 nM up to 100 uM [final] prior to kinetic endpoint detection at 6 minute intervals [3 min mix followed by 3 minutes measure] for 72 minutes. Three biological replicates of technical singles were run for every chemical concentration tested. Dimethylsulfoxide [DMSO] was used as the vehicle control. The electron transport chain inhibitor fenpyroximate was used as the positive control for decreased basal respiration and was administered as a titrated series of 6 concentrations from 250 nM up to 2.75 uM [final] with technical triplicates for the top concentration only. The uncoupler 2,4-dintirophenol was used as the positive control for increased basal respiration and was administered as a titrated series of 6 concentrations from 938 nM up to 40 uM [final] with technical triplicates for the top concentration only. A Seahorse XF Analzyer is required to measure the response.

The nature of test [9]: CCTE_Simmons_MITO_inhib_resp_rate: CCTE's HepG2 Seahorse XF Respirometric Screening Assay at Inhibited Respiratory State [full ETC block], Simmons Lab (AID 2284006). To be noted: actives raise or lower the signal. An outline of the steps:
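This endpoint is the respiration rate remaining after rotenone/antimycin A block, in HepG2 cells on a Seahorse XF96. Chemicals spanned 125 nM–100 uM final, in three biological replicates. OCR was read every 6 minutes for 72 minutes and compared with DMSO vehicle.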

Test [10] can be described thus: CCTE_Simmons_MITO_viability: CellTiter-Glo Viability Assessment for CCTE's HepG2 Seahorse XF Respirometric Screening Assay [post-hoc], Simmons Lab (AID 2284007; active means hit-call score of the fitted dose curve at least 0.9, where 1 is the maximum). An outline of the steps:
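Luciferase-coupled ATP read-out after the Seahorse run: HepG2 cells treated 90 minutes with test chemical, 7-point series of 125 nM–100 uM final, in triplicate biological runs. Vehicle DMSO; dichlone as positive control over 8 concentrations.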
On the technique in general: In ATP-based viability assays light output follows the ATP content of the culture.

`CCNc1nc(Cl)nc(NC(C)(C)C)n1`: the outcome in test [1] and in [2] was inactive.
The term AC50 denotes the concentration at which the activity in the assay is half-maximal. With `CCCCC(CC)COP(=O)(Oc1ccccc1)Oc1ccccc1` (stereo not drawn), the AC50 in test [3] and in test [4] was 15 µM (active) in each case. The result in test [1], in [2], in [5], in test [6] and in test [7] was inactive.
As for `ClC(Cl)=C(c1ccc(Cl)cc1)c1ccccc1Cl`, the result in test [1] and in test [2] was inactive.
With `CCC1(c2ccccc2)C(=O)N=C(O)NC1=O` (stereo not drawn), the molecule was classed as inactive in [3], in [4], in test [1], in test [2], in test [5] and in test [6]. For the same molecule, the call in [7] was inactive.
`CCOc1ccc(C(C)(C)COCc2cccc(Oc3ccccc3)c2)cc1`: the call in test [3], in test [4], in [1], in test [2], in [5] and in test [6] was inactive. Also, the outcome in [7] was inactive.
In the case of `CCOP(=S)(OCC)SCSc1ccc(Cl)cc1`, the result in test [1] and in test [2] was inactive.
Take `ClC1=C(Cl)C2(Cl)C3C(Cl)C(Cl)CC3C1(Cl)C2(Cl)Cl` (stereo not drawn): the molecule was called inactive in [3], in test [4], in test [1], in test [2], in test [5] and in test [6]. Further, the outcome in [7] was inactive.
Turning to `O=C(O)C1C(C(=O)O)C2(Cl)C(Cl)=C(Cl)C1(Cl)C2(Cl)Cl` (stereo not drawn), the molecule was called inactive in test [3], in [4], in test [1], in test [2], in [5] and in [6]. In addition, the result in test [7] was inactive.
For the molecule `CO/N=C(/C(=O)OC)c1ccccc1COc1ccccc1C`, the result in test [1] and in test [2] was inactive.
For `CC(C)(C)c1ccccc1OP(=O)(Oc1ccccc1)Oc1ccccc1`, the values for the AC50 in test [3], in test [4] and in [6] were 1.33 µM (active), 1.33 µM (active) and 1.23 µM (active), respectively. In [7], the molecule was called inactive.
`CN(C)C(=O)Cl`: the result in test [1] and in [2] was inactive.
In the case of `COCCOCCO`, the call in [3], in [4], in [1], in test [2], in test [6] and in test [7] was inactive.
For `Nc1ccc(Cl)cc1`, the result in test [1] and in [2] was inactive.
`CC(C)(C)c1ccc(O)cc1`: the molecule was called inactive in test [8], in [9], in test [10], in test [1], in test [2] and in test [5].
For the molecule `Nc1ccc2ccccc2c1`, the AC50 in [3] and in [4] was 0.109 µM (active) in each case. For the same molecule, the outcome in [1], in [2], in test [5], in test [6] and in [7] was inactive.
As to `Nc1cc2c3c(c1)C(c1ccccc1)=N[C@@H](NC(=O)c1cccnc1)C(=O)N3CC2`, the result in test [1] and in test [2] was inactive.
With `[N-]=[N+]=[N-]`, the AC50 in test [8] was 50 µM (active). In addition, the outcome in test [9], in [3], in test [4], in test [1], in test [2] and in [5] was inactive. Also, the molecule was classed as inactive in test [6] and in test [7].
As to `CCCCCCCc1ccc(O)cc1`, the AC50 in test [8] was 27.6 µM (active). The result in test [9], in test [1] and in test [2] was inactive.
For the molecule `ClC(Cl)(Cl)c1ccccc1`, the molecule was classed as inactive in [8], in test [9], in [10], in test [3], in test [4] and in test [1]. For the same molecule, the outcome in test [2], in test [5], in test [6] and in test [7] was inactive.
On to `Cc1ccc2c(c1N)C(=O)c1ccccc1C2=O`, for which the result in test [1] and in [2] was inactive.
For `CC(Cl)(Cl)C(=O)O`, the result in test [3], in test [4], in [1], in test [2], in test [5] and in [6] was inactive. Besides, the molecule was called inactive in [7].
With `ClC(Cl)c1ccccc1`, the result in test [1] and in test [2] was inactive.
Regarding `Clc1ccc(Oc2ccccc2)cc1`, the outcome in test [1] and in test [2] was inactive.
`O=P(Oc1ccccc1)(Oc1ccccc1)Oc1ccccc1`: the outcome in test [1] and in test [2] was inactive.
On to `c1ccc2c(c1)Nc1ccccc1S2`, for which the AC50 in test [3] is 4.42 µM (active); in test [4], 4.45 µM (active); in [6], 3.97 µM (active); in test [7], 34.9 µM (active). The result in test [1], in test [2] and in test [5] was inactive.
On to `CCC(C)(C)c1ccc(O)cc1`, for which the AC50 in [8] is 42.5 µM (active); in test [3] it was 0.186 µM (active); in [4], 0.186 µM (active); in test [6], 0.283 µM (active). Moreover, the result in test [9] and in test [7] was inactive.
For the molecule `CCOP(=S)(Oc1ccc([N+](=O)[O-])cc1)c1ccccc1` (stereo not drawn), the AC50 is 24.9 µM (active) in [3] and 25 µM (active) in test [4]. Further, the result in test [1], in test [2], in test [5], in [6] and in test [7] was inactive.
Turning to `Nc1ccc(Sc2ccc(N)cc2)cc1`, the outcome in [1] and in [2] was inactive.
Take `FC(F)(F)c1ccc(Cl)cc1`: the outcome in test [1] and in test [2] was inactive.
For `COP(=O)(CCC(=O)NCO)OC`, the result in [3], in test [4], in [6] and in test [7] was inactive.
On to `Cc1ccc([N+](=O)[O-])cc1C`, for which the outcome in test [1] and in test [2] was inactive.
Turning to `c1nc[nH]n1`, the outcome in test [1] and in [2] was inactive.
In the case of `Cc1ccc(N)cc1N`, the call in [8], in test [9], in [3], in test [4], in test [1] and in test [2] was inactive. For the same molecule, the result in [5], in test [6] and in [7] was inactive.
As for `OCC1CO1` (stereo not drawn), the outcome in test [1] and in test [2] was inactive.
As to `O=S(=O)(c1ccc(O)cc1)c1ccc(O)cc1`, the result in [1] and in test [2] was inactive.
For `CCOP(=S)(OCC)SCSCC`, the AC50 in [8] was 50 µM (active). For the same molecule, the outcome in [9], in [10], in test [1], in test [2] and in test [5] was inactive.
For `O=C(O)C(Cl)Cl`, the result in test [1], in test [2] and in test [5] was inactive.
For the molecule `C/C(=N\NC(=O)Nc1cc(F)cc(F)c1)c1ncccc1C(=O)O`, the outcome in test [1], in test [2] and in test [5] was inactive.
Take `CCCCc1ccccc1`: the outcome in test [1], in test [2] and in test [5] was inactive.
For `CC(O)C#N` (stereo not drawn), the result in [1], in test [2] and in test [5] was inactive.
